# Laboratory results taken from PubChem BioAssay AID1347172 (National Center for Advancing Translational Sciences (NCATS), 2019).
# Inconclusive results are not listed. Where a call stands in place of a potency, no number is given. The source made the active and inactive calls. The call rests on the fitted dose curve; in most records, active means well fitted inhibition curve with a large enough effect; inconclusive means small, poorly fitted or top-dose-only effect; inactive means flat fitted curve, though single readings scatter.
# Test: Secondary qRT-PCR qHTS assay for selected Zika virus inhibitors
# Conditions: Vero cells ZIKV infection, NS5 RNA qRT-PCR, 24 h; series mostly up to 32.6 µM
# Text: Assay Submitters (PI): Avindra Nath, Ph.D., National Institute of Neurological Disorders and Stroke (NINDS), Bethesda, MD Radhakrishnan Padmanabhan, Ph.D., Georgetown University (GU), Washington D.C. Zika Virus causes congenital defects, including microcephaly and is associated with Guillain-Barre syndrome, eningoencephalitis and myelitis in infected adult. […] Using a target-based approach, we hope to establish a screening paradigm to uncover novel, cell-active NS2B-NS3 protease (Zika Virus) specific inhibitors from NCATS' collection of small molecules using qHTS. […] Four assay panel was created to identify potential Zika Virus inhibitors. Namely, (1) GU unlinked NS2B-NS3 AMC tagged protease qHTS, (2) GU unlinked NS2B-NS3 Rhodamine tagged protease qHTS, (3) NINDS linked NS2B-NS3 AMC tagged protease qHTS, (4) NINDS linked NS2B-NS3 Rhodamine tagged protease qHTS. Inhibitors of the Zika virus primary screens are confirmed using qRT-PCR secondary assays, qRT-PCR mCherry orthogonal assay, and qRT-PCR viability counterscreen. Early Translation Branch (ETB) National Center for Advancing Translational Sciences (NCATS), Rockville, MD National Institute of Health (NIH), Bethesda, Maryland
# 384-well ZIKV qRT-PCR Assay: Vero cells were treated with the indicated compounds at different concentrations, infected with ZIKV (MOI=1) and incubated at 37 degrees C for 3 hours to permit virus invasion. After 3 hr, supernatant was removed, and cells were washed once to remove extracellular virus. After a further 21 hr incubation, infected cells were washed three times with cold PBS (4 degrees C). Plates were then process using the TaqmanGene Expression Cells-to-Ct Kit (ThermoFisher Scientific) following the manufactures protocol. Primers directed to the NS5 sequence (F-[…]; R-GCTCGGCCAATCAGTTCA) along with Taqman probe (FAM-[…]-BHQ; Biosearch Technologies) were used to quantify drug inhibition of viral load. Reactions were run at initial 95 degrees C for 10 min, then 40 cycles of 95 degrees C for 20 sec and 60 degrees C for 40 sec using a LightCycler 480 (Roche). Relative viral copy numbers were generated by normalizing to cells treated with vehicle.
row,SMILES,Potency
1,Oc1c(Cl)c(Cl)c(Cl)c(Cl)c1Cl,inactive
2,CN(C)[C@@H]1C(=O)C(C(N)=O)=C(O)[C@@]2(O)C(=O)C3=C(O)c4c(O)cccc4[C@@](C)(O)[C@H]3C[C@@H]12,inactive
3,O=C(Nc1ccc(Br)cc1)c1cc(Br)cc(Br)c1O,22.4 µM (active)
4,C[C@]12CC[C@@H]3c4ccc(OC(=O)N(CCCl)CCCl)cc4CC[C@H]3[C@@H]1CC[C@@H]2O,inactive
5,CN(C)[C@@H]1C(=O)C(C(N)=O)=C(O)[C@@]2(O)C(=O)C3=C(O)c4c(O)ccc(Cl)c4[C@@](C)(O)[C@H]3C[C@@H]12,inactive
